Screen size: about 360,000 compounds; about 3,000 (0.83%) were called active. What follows is part of a selection rich in actives, with near analogues and random picks from the rest. A number with no mark means an inactive call. Cut-off read from the data, not from the text of the source: active = inhibition above about 50%; inactive = the rest.

Chain of DNA (cytosine-5)-methyltransferase 1 (Homo sapiens) (P26358 504-1616 limits assumed): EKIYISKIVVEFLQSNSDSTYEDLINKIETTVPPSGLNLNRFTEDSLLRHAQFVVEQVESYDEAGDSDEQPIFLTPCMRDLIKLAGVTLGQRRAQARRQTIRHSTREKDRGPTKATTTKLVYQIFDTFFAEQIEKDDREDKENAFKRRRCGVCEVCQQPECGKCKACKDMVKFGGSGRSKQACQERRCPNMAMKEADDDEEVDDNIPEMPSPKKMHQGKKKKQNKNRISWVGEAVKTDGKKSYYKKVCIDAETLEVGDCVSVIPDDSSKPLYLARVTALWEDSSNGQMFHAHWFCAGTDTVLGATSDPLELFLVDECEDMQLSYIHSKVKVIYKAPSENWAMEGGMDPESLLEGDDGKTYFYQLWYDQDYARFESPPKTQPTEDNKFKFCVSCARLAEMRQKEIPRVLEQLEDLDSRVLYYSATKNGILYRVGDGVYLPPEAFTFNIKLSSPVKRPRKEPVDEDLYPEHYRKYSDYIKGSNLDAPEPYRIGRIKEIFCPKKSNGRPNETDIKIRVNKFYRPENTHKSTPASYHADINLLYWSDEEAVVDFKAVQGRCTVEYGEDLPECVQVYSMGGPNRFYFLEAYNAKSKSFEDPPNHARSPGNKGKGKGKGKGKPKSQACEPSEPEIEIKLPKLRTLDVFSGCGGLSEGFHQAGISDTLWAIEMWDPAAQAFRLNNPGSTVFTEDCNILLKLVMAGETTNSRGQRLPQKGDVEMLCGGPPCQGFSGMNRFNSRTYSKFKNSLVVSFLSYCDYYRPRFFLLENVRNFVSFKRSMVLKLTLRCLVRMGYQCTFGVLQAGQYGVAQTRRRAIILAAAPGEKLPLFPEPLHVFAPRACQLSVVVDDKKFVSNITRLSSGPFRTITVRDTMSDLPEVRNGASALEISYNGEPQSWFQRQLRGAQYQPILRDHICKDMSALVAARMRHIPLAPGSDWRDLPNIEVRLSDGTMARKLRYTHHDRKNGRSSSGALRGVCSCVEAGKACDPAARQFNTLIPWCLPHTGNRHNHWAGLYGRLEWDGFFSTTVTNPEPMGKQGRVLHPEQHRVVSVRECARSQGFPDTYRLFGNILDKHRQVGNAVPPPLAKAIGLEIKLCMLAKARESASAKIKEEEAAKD

The test has as its target DNA (cytosine-5)-methyltransferase 1 (Homo sapiens) (UniProt P26358). The experiment in a line: human DNMT1 methyltransferase inhibitors, primary screen, biochemical, molecular beacon, fluorescence, HinP1I cleavage, uHTS (AID 588458). The settings on record: at 10 µM, stronger effect = higher value.
As to `CCCOc1ccc(Cc2c(Cl)nc(SC)nc2NC)cc1`, the inhibition (reported as % activation of signal) is 5.36%.

Take `COc1ccc(NC(=O)CCn2ccnc2)c(OC)c1`: the inhibition (reported as % activation of signal) is 78.8% (active). For `CC(C)NC(=O)NC(=O)COC(=O)c1ccc(NC(=O)CC#N)cc1`, the inhibition (reported as % activation of signal) was -1.52%. In the case of `Cn1cc(C2OC(=O)c3ccccc32)c2ccccc21` (stereo unspecified), the inhibition (reported as % activation of signal) is 1.23%. Regarding `O=S(=O)(Nc1nccs1)c1ccc2c(c1)OCCO2`, the inhibition (reported as % activation of signal) is 0.9%.

Consider `COc1ccc(C(=O)OCC(=O)Nc2cccc(C(C)=O)c2)cc1OC`, for which the inhibition (reported as % activation of signal) was 70.9% (active). As for `CNc1ccc(SC#N)cc1`, the inhibition (reported as % activation of signal) was -16.1%. For `COc1ccc(Br)cc1/C=N/Nc1ccc(S(=O)(=O)Nc2ccccc2C(=O)O)cc1[N+](=O)[O-]`, the inhibition (reported as % activation of signal) is 97.5% (active). As to `CC1=C(C(=O)N2CCOCC2)CC(CC(=O)NCCCN(C)C)C(=O)N1Cc1ccc(C(C)(C)C)cc1` (stereo unspecified), the inhibition (reported as % activation of signal) was 2.88%. Consider `COc1cc(C)c(C(C)C)cc1S(=O)(=O)n1ccnc1`, for which the inhibition (reported as % activation of signal) was 27.6%.

On to `Cc1cc2c(cc1C)N1C(=O)c3cc4ccccc4cc3NC(=O)C1C(=O)N2` (stereo unspecified), for which the inhibition (reported as % activation of signal) is 40.5%. Consider `COc1ccc(/C=C2\SC(=N)N(c3ccc(F)cc3)C2=O)cc1`, for which the inhibition (reported as % activation of signal) is 59% (active). Regarding `COc1cc(NC(=O)CCNC(=O)Cn2ccc3ccccc3c2=O)cc(OC)c1OC`, the inhibition (reported as % activation of signal) was -1.53%. For `CC(=O)Nc1ccccc1Sc1ccc2c3c(cccc13)C(=O)N(c1ccc(C)cc1)C2=O`, the inhibition (reported as % activation of signal) is 73.9% (active). `O=C(Cn1nnc(-c2ccccc2)n1)N/N=C/c1ccc(-c2ccc(Cl)cc2)o1`: the inhibition (reported as % activation of signal) was 59.9% (active). For `NC(=S)NN=Cc1ccc(OC(=O)COc2cc(Cl)c(Cl)cc2Cl)cn1` the value was -3.17%. As for `O=S(=O)(Nc1ccc2[nH]ncc2c1)c1ccccc1Cl`, the figure is -2.94%; as for `C[C@@H]1CN([C@H](C)CO)C(=O)CCCn2cc(nn2)CO[C@H]1CN(C)S(C)(=O)=O`, 2.33%; as for `O=C(Nc1ccc(Cl)cc1)c1cccc(OC(=S)N2CCOCC2)c1`, 0.14%. Turning to `Cc1ccc2oc(=O)c3cnn(CC(=O)N4CCN(c5ccccn5)CC4)c3c2c1`, the inhibition (reported as % activation of signal) is 2.52%.

On to `CC1(C)Cc2nc3sc4c(SCC(=O)NC(c5ccccc5)c5ccccc5)ncnc4c3cc2CO1`, for which the inhibition (reported as % activation of signal) was 50% (active). `CCCCc1ccc(S(=O)(=O)NC(=O)C2(C)CCN2C(=O)c2ccccc2)cc1` (stereo unspecified): the inhibition (reported as % activation of signal) is -0.05%. As for `Cc1ccc(CN2CC(N3CCC(Cc4ccccc4)CC3)CS2(=O)=O)cc1` (stereo unspecified), the inhibition (reported as % activation of signal) is -0.65%. As to `COc1ccccc1C(=O)Nc1ccc(OCC(=O)N2CCCCC2)cc1`, the inhibition (reported as % activation of signal) was 5.57%.

Regarding `CN(Cc1ccccc1)C(=O)CCC1CCN(C(=O)c2ccco2)CC1`, the inhibition (reported as % activation of signal) was 0.12%. As for `O=C(NNC(=O)c1ccc(Cl)nc1)c1ccc(Br)cc1`, the inhibition (reported as % activation of signal) is 5.15%. As for `COc1ccccc1CNS(=O)(=O)c1c(C)[nH]c(C)c1C(=O)N1CCCCC1`, the inhibition (reported as % activation of signal) is 2.18%.

As for `CCN(Cc1ccncc1)C(=O)CCc1ccccc1`, the inhibition (reported as % activation of signal) was -1.63%. On to `COc1ccc(NC(=O)CN(C)C(=O)/C=C/c2cn(Cc3ccccc3)nc2-c2cccnc2)cc1`, for which the inhibition (reported as % activation of signal) is 2.58%. For `CC1(C(=O)NS(=O)(=O)c2ccccc2)CCN1C(=O)Cc1ccc(-c2ccccc2)cc1` (stereo unspecified), the inhibition (reported as % activation of signal) was 3.68%.

`Cc1ccccc1CN1C[C@@H]2C[C@@H](c3cn(C)nc3-c3ccccc3)N3CCC[C@@]23C1=O`: the inhibition (reported as % activation of signal) was -7.15%. As for `COCC(=O)N(C)[C@H]1C[C@H]2c3cc(Oc4ccccc4C)ccc3CCN2C(=O)[C@H]1[C@H](C)O`, the figure is -0.44%. `COc1cccc(NC(=O)CN(C)C(=O)c2cc(C3CC3)nn2-c2ccccc2)c1`: the inhibition (reported as % activation of signal) is -5.25%. `COc1ccc(CCc2nnc(CCC(=O)NCc3cnn(-c4ccccc4C)c3)o2)cc1`: the inhibition (reported as % activation of signal) was -0.69%. Turning to `Cc1ccc2[nH]c(=O)c(CN3CCCCC3)c(-c3ccccc3)c2c1`, the inhibition (reported as % activation of signal) is -7.9%. For the compound `O=C(NNC(=O)c1cc(-c2ccccc2Cl)nc2ccccc12)c1csc(N2CCOCC2)n1`, the inhibition (reported as % activation of signal) was 1.75%. With `Cc1ccccc1-n1cc(CNC(=O)CC2C(=O)NCCN2C/C=C/c2ccccc2)cn1` (stereo unspecified), the inhibition (reported as % activation of signal) was 68.2% (active).

Consider `COc1cc(NC(=S)NNC(=O)CC(C)C)c(OC)cc1Cl`, for which the inhibition (reported as % activation of signal) is -0.35%. Consider `O=C(CSc1nc2ccccc2c(=O)[nH]1)Nc1nc(-c2ccc(Br)cc2)cs1`, for which the inhibition (reported as % activation of signal) is 93.2% (active). As for `O=C(COC(=O)CNS(=O)(=O)c1ccc(F)c(F)c1F)NC1CCCC1`, the figure is 1.29%; as for `Cc1noc(C)c1COC(=O)COc1ccc(-c2ccccc2)cc1`, -6.7%; as for `COc1cccc(C(=O)Nc2ccc(N3CCCC3)cc2)c1`, 91.3% (active).

For `NC(CSC(c1ccccc1)(c1ccccc1)c1ccc(-c2ccccc2)cc1)C(=O)O` (stereo unspecified), the inhibition (reported as % activation of signal) was 89% (active). As for `CCCCN1CC(CO)Oc2cccc(F)c2S1(=O)=O` (stereo unspecified), the figure is 0.29%; as for `Cc1cccc(NC(=S)N2CCC(c3nc4ccccc4s3)CC2)c1`, -5.14%; as for `CC(C)(C)C(=O)N1CCC[C@@]1(CO)C(=O)O`, 5.81%. For `COC(=O)CC(=O)N1CCN(c2ccc(Cl)c(Cl)c2)CC1`, the inhibition (reported as % activation of signal) is -1.96%. Regarding `COc1ccc(-c2[nH][nH]c(=O)c2NC(=O)c2ccc([N+](=O)[O-])cc2)cc1`, the inhibition (reported as % activation of signal) was -19.5%.

On to `CCN(C(=O)CSc1nnc2ccccn12)C1CCS(=O)(=O)C1` (stereo unspecified), for which the inhibition (reported as % activation of signal) is 3.22%. Take `O=C(COC(=O)c1ccccc1)Nc1ccccc1Sc1ccccc1`: the inhibition (reported as % activation of signal) was 0.84%. As for `Cc1ccn2c(=O)nc(SCC(=O)NCc3ccc(F)cc3)nc2c1`, the figure is -6.32%. As to `CCOC(=O)c1cccc(NC(=O)C2CCCN(S(=O)(=O)c3cnc[nH]3)C2)c1` (stereo unspecified), the inhibition (reported as % activation of signal) was 76.5% (active). As for `CCN(CC)C(=O)CSc1nnc(-c2ccc(S(=O)(=O)NCc3ccccc3Cl)cc2)o1`, the figure is 4.4%; as for `CC(C)(C)NC(=O)CN(Cc1cccs1)C(=O)CNS(=O)(=O)c1ccccc1`, -3.38%. For `O=C(COC(=O)c1ccc(S(=O)(=O)N2CCc3ccccc3C2)cc1)NC(=O)NCc1ccco1`, the inhibition (reported as % activation of signal) was 4.21%. As to `CC(C)C(=O)Nc1oc(-c2ccccc2)cc1C#N`, the inhibition (reported as % activation of signal) is 1.41%.

For the origin of these results see PubChem BioAssay AID588458 (Sanford-Burnham Center for Chemical Genomics, 2011).
